Hits are enriched below; roughly 4.6% of the tested compounds scored in any of these assays.
D1 potentiator – human D1 dopamine receptor positive modulation. P21728. HEK293 TREx D1 cells, calcium flux, dopamine EC20 potentiation. potentiation, % at 10 µM. 360,000 compounds, 0.036% hits. AID 504651; in the data active = potentiation above about 30%
TRHR agonist – agonists of human TRH receptor | P34981 | 360,000 compounds, 0.18% hits | AID 493084 | TRHR cells, calcium flux fluo-8, FDSS agonist mode | activation, % at 2 µM
Target sequence (P34981 whole entry, looked up): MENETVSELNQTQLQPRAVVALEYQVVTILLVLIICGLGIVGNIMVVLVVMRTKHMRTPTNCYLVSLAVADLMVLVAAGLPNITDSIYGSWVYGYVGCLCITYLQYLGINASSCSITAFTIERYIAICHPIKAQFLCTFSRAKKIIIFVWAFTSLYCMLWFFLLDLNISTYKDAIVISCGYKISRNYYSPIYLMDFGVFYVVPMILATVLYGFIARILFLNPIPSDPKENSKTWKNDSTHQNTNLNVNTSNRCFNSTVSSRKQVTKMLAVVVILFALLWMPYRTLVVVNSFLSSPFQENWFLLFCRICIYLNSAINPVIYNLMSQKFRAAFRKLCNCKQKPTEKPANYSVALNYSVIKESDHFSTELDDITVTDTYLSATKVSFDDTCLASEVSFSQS
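Read-out: compound-evoked intracellular calcium rise in TRHR cells, fluo-8 dye, kinetic FDSS fluorescence at 1 s/cycle following a 10-cycle baseline. Cells cultured overnight before dye loading (30 min–1.5 h, RT).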
D1 antag – antagonists of human D1 dopamine receptor. HEK293 TREx D1 cells, calcium flux, dopamine EC80; hits give low values. activity change, negative = inhibition, % at 10 µM. 360,000 compounds, 3.2% hits; in the data active = activity change below about -30%
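Compound effects on dopamine-evoked calcium signalling were measured in tetracycline-induced HEK293 Trex D1 cells. Dopamine at EC80 followed a 180 s compound pre-read, and fluorescence was tracked kinetically for 180 s more.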
D1 ag – human D1 receptor agonism; P21728; HEK293 T-REx D1 cells, calcium flux, agonist mode; activation, % at 2 µM; 360,000 compounds, 1% hits; AID 504660
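Agonism was scored from calcium flux recorded over 180 s (1 read/s) after pintool compound addition, following a 10-cycle baseline. Cells were inducible force-coupled HEK293 TREx D1, plated overnight at 30 C and loaded with no-wash calcium dye.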
TRHR PAM – allosterically enhances the human TRH receptor | P34981 | TRHR cells, fluo-8 calcium fluorescence, EC20 TRH enhancement | enhancement, % at 2 µM | 360,000 compounds, 0.66% hits; in the data active = enhancement above about 30%
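Enhancer read-out: after compound pinning and an initial kinetic agonist-mode read, an EC20 of TRH (10 nM final) was injected and fluo-8 calcium signal (Ex 480/Em 530) followed at 1 s/cycle for 100 cycles in TRHR-expressing cells.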
Of the large screens only hits and unclear results are named; the others gave an inactive call; ! = not active in a repeat. Cut-off read from the data, not from the text of the source, unless noted: active = activation above about 30%; inactive = the rest.

CCOC(=O)C1=C(O)/C(=C/c2ccc(OCC(=O)O)c(OCC)c2)SC1=Nc1ccccc1	none
COc1cc(-c2noc(-c3ccc(NC4CCCC4)c([N+](=O)[O-])c3)n2)cc(OC)c1OC	D1 antag -30
Cc1ccc(OC(=O)c2cccc(C(=O)Oc3ccc(C)cc3)n2)cc1	none
COc1ccc(C)cc1NC(=O)c1cccc(-c2ccc(OC(C)=O)cc2)c1	none (no result: D1 potentiator)
O=C(O)c1ccc(CN2C(=O)CSC2=S)cc1	D1 ag 30.5
Cc1ccc(-c2cnc(SCCNC(=O)c3ccco3)[nH]2)cc1	TRHR PAM 31
S=C(Nc1ccc2nsnc2c1)NC1CCCCC1	D1 ag 46.1
CCN1CCC(N(Cc2cccc(OC)c2)C(=O)Nc2cccc(C(F)(F)F)c2)CC1	none
COCCn1c(C)cc(O)c(C(c2ccc(F)cc2)N2CCC(C)CC2)c1=O (stereo unspecified)	none
CCCC(=O)Nc1cccc(NC(=O)c2ccc(C)c([N+](=O)[O-])c2)c1	D1 antag -33.5
O=C(OCn1ncc(Cl)c(Cl)c1=O)c1cccc(C(F)(F)F)c1	D1 antag -36
O=C(Nc1cccc2ncccc12)c1ccc([N+](=O)[O-])o1	D1 antag -39
CCC(=O)N1CC2(CC(c3cccc(NC(=O)COc4ccc(Cl)cc4)c3)=NO2)C[C@@H]1C(N)=O (stereo partly specified)	D1 antag -53.1
COc1ccc(OC)c(Nc2cc(C)nc3ccccc23)c1	none
COc1ccc(-c2noc(-c3ccc(NCc4ccco4)c([N+](=O)[O-])c3)n2)cc1OC	D1 antag -41
Cc1ccc2c(=O)cc(C(=O)Nc3ccc(S(=O)(=O)Nc4nc(C)cc(C)n4)cc3)oc2c1	none
COc1ccc(OC)c(C(O)c2coc3ccc(O)c(CN4CCOCC4)c23)c1 (stereo unspecified)	D1 antag -30
COc1cc(OC)c(N(C)C(=O)CCNC(=O)Cn2cnc3ccccc3c2=O)cc1Cl	TRHR PAM 30!
Cc1cccc(NC(=O)c2ccc(CN3CC(=O)N4CCCCC4C3=O)cc2)c1C (stereo unspecified)	TRHR PAM 45
O=C(CCc1nc2ccccc2c(=O)[nH]1)OCc1ccc(-c2ccccc2)cc1	D1 antag -39
CCC(=O)N1CCc2cc(Br)cc(S(=O)(=O)CCC(=O)Nc3ccc(C)c(C)c3)c21	none
O=C(Nc1nc2ccc(F)cc2s1)c1nc(S(=O)(=O)Cc2ccccc2)ncc1Cl	none
Cc1ccc(CSC2=Nc3ccccc3C3=NC(CC(=O)NCc4ccc5c(c4)OCO5)C(=O)N23)cc1 (stereo unspecified)	D1 antag -61
Cc1cc(Br)ccc1NC(=O)CN(C)C(=O)c1ccc(-n2cncn2)c([N+](=O)[O-])c1	D1 antag -40.7 (no result: D1 potentiator)
COc1ccc(C2C(C(=O)c3cccs3)=C(O)C(=O)N2c2nnc(C)s2)cc1OC (stereo unspecified)	TRHR agonist 193, D1 ag 77
N/C(=N\S(=O)(=O)c1cc(C(F)(F)F)cc(C(F)(F)F)c1)c1ccc(Cl)cc1	D1 antag -77
Cc1ccc(NC(=O)c2c(C)nc3sc(C(=O)NC4CCCC4)c(N)c3c2-c2ccco2)c(C)c1	none
O=C(Nc1nc(-c2cc(F)ccc2F)cs1)c1cccc(N2C(=O)CCC2=O)c1	D1 antag -32.4
Cc1cc(N2CCC(C(=O)N(CC(C)C)CC(C)C)CC2)n2nc(C)c(-c3ccc(Cl)cc3)c2n1	none
COc1ccc(OC)c(CN2CCN(Cc3cccc4ccccc34)CC2)c1	D1 antag -67.3
Cc1cc(C)cc(NC(=O)N2CCC(CN3CCCCCC3)CC2)c1	none
COc1cccc(CNC(=O)c2c(C)nn(-c3cccc(C)c3)c2-n2cccc2)c1	none
O=C(CCN1C(=O)COc2ccccc21)NCCCN1CCN(c2ccccc2F)CC1	D1 antag -40
S=C(NCc1ccc(Cl)cc1)Nc1ccc(Cl)cc1Cl	none
Cc1ccc(S(=O)(=O)N(CC(=O)Nc2cccc(N(C)S(C)(=O)=O)c2)c2ccc(Cl)c(Cl)c2)cc1	D1 antag -32
Cc1cccc(N2CCN(c3ncnc4c3nc3n4CCCCC3)CC2)c1C	none
Clc1ccccc1-c1nnc(SCc2nc(-c3ccccc3)no2)n1-c1ccccc1	none
COc1ccc(CCN2C(=S)N(C)C(=O)C2CC(=O)Nc2ccc(OC)cc2)cc1 (stereo unspecified)	none
COc1ccc(-c2ccc(C3C(C#N)=C(N)Oc4n[nH]c(C)c43)o2)cc1 (stereo unspecified)	D1 antag -33, D1 ag 32
Brc1ccc(CNCCCSc2nnnn2-c2ccccc2)cc1	D1 ag 95
CCN(CC)S(=O)(=O)c1cccc(-c2nnc(SCCOc3ccccc3C)o2)c1	D1 ag 33
CN1CCN(c2ncnc3c2c(-c2ccccc2)cn3-c2ccc(F)cc2)CC1	D1 antag -42
OCCNCCCOc1ccc(Cl)cc1Br	none
Cc1ccc(OCC(=O)Nc2ccc3c(c2)CCC3)c([N+](=O)[O-])n1	none
c1ccc(OCCCCn2cnc3ccccc32)cc1	none
O=C1NC(=S)S/C1=C/c1ccc(OC(=O)c2ccco2)cc1	D1 antag -30.4
CN(Cc1ccccc1F)C(=O)CN1CCN(S(=O)(=O)c2ccc3c(c2)OCCCO3)CC1	D1 antag -31
O=c1ccnc2n1COCS2	none
COC(=O)c1ccc(NC(=O)CSc2cn(CC(=O)N3CCCCCC3)c3ccccc23)cc1	none
CCCN1CCc2c(sc(NC(=O)Cc3ccc(F)cc3)c2C(N)=O)C1	none
Cc1ccnc(NC(=O)COC(=O)C23CC4CC(CC(C4)C2)C3)n1	none
O=C(CCCNC(=O)c1ccc(Cl)cc1)NCc1ccccc1Cl	none
CCOc1ccccc1N(C)C(=O)c1cc(S(=O)(=O)NCCc2ccc(Cl)cc2)ccc1F	none
FC(F)(F)c1cccc(NC(=S)NC2CCCC2)c1	D1 antag -35.5
C=CCn1c(O)c(N=Nc2ccccc2O)c2ccccc21	D1 ag 40.6
COc1cc(CNCCSc2nnnn2C)cc(Cl)c1OCc1ccccc1	none
N#Cc1ccsc1NC(=O)c1cccc([N+](=O)[O-])c1	none
CCn1cc(CN2CCC(C(=O)Nc3cccc(-c4cccc(F)c4)c3)CC2)cn1	D1 antag -38
O=C(CNC(=O)c1ccc(F)cc1)N/N=C/c1cc(Br)ccc1OC(=O)/C=C/c1ccco1	D1 antag -45
Cn1cc(C2=C(c3ccc(Cl)cc3Cl)C(=O)NC2=O)c2ccccc21	TRHR agonist 48, D1 ag 145
COc1cc(NC(=O)c2cc3c(=O)oc4ccc(C)cc4c3s2)cc(OC)c1OC	none
CCc1cc(C(=O)Nc2sc(C)c(CC)c2C#N)no1	none
O=c1[nH]c(=O)n(Cc2ccco2)c2c1C(C(F)(F)F)(C(F)(F)F)N=C(c1ccc(F)cc1)N2	D1 ag 37.0 (no result: D1 antag)
O=C(Cc1ccc(Cl)cc1)Nc1ccc(N2CCCC2)cc1	none
COC(=O)c1cn(-c2ccccc2)nc1-c1ccccc1	none

Compound activity (PubChem BioAssay)
